KDM5B inhibitor: inhibitors of human KDM5B histone demethylase; KDM5B demethylase, FDH-coupled NADH fluorescence (FDH is formaldehyde dehydrogenase); Potency, µM (highest dose often 57.7 µM), most hits filed as inhibitors; 220,000 tested, 2.6% active; active = well fitted inhibition curve with a large enough effect; note: 0% is about no effect; nearly all actives have a fitted effect of over 70% in size
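Coupled FDH/NAD⁺ fluorescence readout. KDM5BΔAP 200 nM final; compound titration, 10 min RT preincubation; substrate mix 12.5 µM H3K4me3, 25 µM 2-OG, 50 µM Fe(II), 100 µM ascorbate, 0.25 mM NAD⁺, 0.25 U/mL FDH; ΔRFU over 30 min.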
An asterisk follows results filed as active; i = inactive; ! = a repeat was not active; [ ] = dose if it differs, or a comment. Shown is part of a subset that was picked to be rich in hits. Potency is the fitted concentration of half-maximal effect.

SMILES | KDM5B inhibitor
Cn1c(=O)c2c(ncn2Cc2ccc(F)cc2)n(C)c1=O | i
COc1ccccc1CNc1nc2ccccc2nc1NS(=O)(=O)c1cccc(C)c1 | i
Cc1ccc(Nc2nc(C(=O)OCC(=O)c3ccccc3)cs2)cc1 | i
COc1nc2nc(CCc3ccccc3)n(C)c2cc1-c1cccc(NC(C)=O)c1 | 35µM*
CCCOCCNC(=O)c1c(C)noc1-c1cc(OC)cc(OC)c1 | i
Cc1noc2c(NC(C)C)cc(-c3cccnc3)nc12 | i
O=C1NCCCCCN(C(=O)C2CC2)[C@H]2CCCC[C@@H]12 | i
COc1ccc(-c2ccc3ncc(Nc4ccc(F)c(Cl)c4)n3n2)cn1 | i
O=c1cc(-c2cccnc2)nc(-c2ccc(CN3CC[C@@H](O)C3)cc2)[nH]1 | i
CNC(=O)[C@@H]1CN(C(=O)COc2cccc(C)c2)C[C@H]1CO | i
O=C(Cn1ccn2nc(-c3ccc(F)cc3)c(CO)c2c1=O)NCc1ccccc1Cl | 28µM*
O=[S+]([O-])(c1ccc(Br)cc1)c1nnn2c1nc(NCc1ccncc1)c1ccccc12 | i
COCCC(=O)N1CCc2c(n(Cc3ccc(OC)cc3)n(Cc3ccccc3)c2=O)C1 | i
COCc1ccc2c(c1)c(OC(C)(C)C(=O)Nc1ccc(OC)cc1)nn2Cc1cccnc1 | i
CCOC(=O)N1CCC(N2C(=O)c3ccc(C(=O)NCCOC)cc3C2=O)CC1 | i
Cc1ccc2oc(C(=O)N(C)Cc3cnccn3)c(C)c2c1 | i
COc1cccc(-c2ccc(CN3CCCC(c4nc5ccc(C)cc5c(=O)[nH]4)C3)cc2)c1 (stereo not given) | 35µM*!
C=CCNC(=O)c1ccccc1NC(=O)c1cnccn1 | i
N#Cc1ccccc1COC(=O)c1ccc(N2CCOCC2)nc1 | i
Cc1nnc(-c2cc(-c3cccc(N(C)C)c3)ccn2)n1Cc1ccncc1 | i
Cc1ccccc1NC(=O)CCNc1c(-c2ccc(F)cc2)nc2cnccn12 | 25µM*
COCCNc1cc(-c2noc([C@@H]3CCCN3CC(C)C)n2)ccn1 | 32µM*
Cc1ccc(COc2cccc(CNc3ncn[nH]3)c2)cc1 | i
COc1ccc(-c2cc(C(=O)NCc3c(C)cc(C)[nH]c3=O)c3c(c2)N(C)CCO3)cc1 | 32µM*
Cc1ccc(C(=O)Nc2c(C)cccc2C(C)C)s1 | i
SMILES | KDM5B inhibitor
CN(C)c1cccc(Nc2cc3c(cn2)CN(Cc2ccccc2)CCN3)c1 | i
COc1cc(CNC(=O)C2CCCCN2S(=O)(=O)c2ccc(F)cc2)cc(OC)c1OC (stereo not given) | i[11.5 µM]
CC(=O)Nc1ccc(C(=O)COc2ncnc3sc4c(c23)CCC4)cc1 | i
COc1ccc(CC(=O)N2C[C@@H](CO)[C@H](c3ccccn3)C2)cc1 | i
CCc1ccccc1NC(=O)Cn1cc(C(=O)c2ccncc2)c(=O)c2cc(C)ccc21 | i
CCc1noc(-c2cccn3c(CNC(=O)COc4ccccc4)nnc23)n1 | 32µM*
Clc1ccc(Oc2cccc(CN3CCN(C4CCNC4)CC3)c2)cc1 (stereo not given) | 16µM*
CCOCCCN(C(=O)Nc1ccc(Cl)cc1)C1CCN(C(C)=O)CC1 | i
CC1CCN(CCc2nc3c([nH]2)CC(C)(C)CNC3=O)CC1 | i
O=C(NCCc1ccncc1)C1CC(=O)N(c2n[nH]c3cccc(F)c23)C1 (stereo not given) | i
COc1ccccc1-c1nnc(C2CCN(C(=O)c3ccccc3C)CC2)o1 | i
CCOC(=O)c1c(NC(=O)Cn2nnc(-c3ccccc3)n2)sc(C)c1C | i
COc1cccc(-c2ncc3c(n2)OCCN(c2ccccc2)C3=O)c1 | 28µM*
N#Cc1ccc(S(=O)(=O)N2C[C@@H](Oc3cccnc3)C[C@H]2C(=O)N2CCOCC2)cc1 | i
CCn1nccc1C(=O)N[C@@H]1CN(Cc2ccccc2)C[C@H]1CN(C)C | i
O=C(CC1CCN(S(=O)(=O)c2cccnc2)C1)NCc1ccccc1 (stereo not given) | i
Cc1ccc(OCC(=O)Nc2ccc(Cl)cc2)c([N+](=O)[O-])n1 | i
Cc1cc2nc3n(c(=O)c2n1CC(=O)Nc1ccc(C(C)C)cc1)CCCCC3 | i
Cc1cccc(-c2ocnc2C(=O)N2CCN3CCS(=O)(=O)N(C4CC4)C(=O)C3C2)c1 (stereo not given) | i
O=C(CCC1N=C2c3ccccc3N=C(SCc3cccc(F)c3)N2C1=O)NCCc1ccccc1 (stereo not given) | i
c1ccc(Nc2cc3c(cn2)NCCN(Cc2ccc4[nH]ccc4c2)C3)cc1 | 32µM*
Cc1cccc(NC(=O)CSc2nnc(Cc3ccccc3)n2-n2cccc2)c1C | i
CCC[C@@H]1CN(C(=O)c2cc(-c3cccs3)n(C)n2)C[C@H]1N(C)C | i
CCOC(=O)C1=C(CS(=O)(=O)c2ccc(F)cc2)NC(=O)NC1c1ccc(OCC)c(OC)c1 (stereo not given) | i
O=C(Nc1cccc2cccnc12)c1cc(Cl)ccc1Cl | i
SMILES | KDM5B inhibitor
COc1ccc(C)cc1NC(=O)Cc1nc(-c2cccs2)oc1C | i
Cn1nccc1CN1CCC2(CC1)CC(=O)c1ccccc1O2 | 28µM*
O=C(O)CCC(=O)N[C@H]1CCN2C(=O)c3cc(-c4ccccc4)ccc3NC(=O)[C@H]12 | i
O=C(C(Sc1nncn1-c1ccccc1F)c1ccccc1)N1CCOCC1 (stereo not given) | i
COc1ccc(F)cc1-c1ccc(C=O)cc1 | 50µM*
CCc1noc([C@@H]2CC(F)(F)CN2C(=O)COc2ccc(F)cc2)n1 | i
COc1ccc(S(=O)(=O)NCc2nc3nc(C)cc(C)n3n2)cc1 | i
CCCCOc1ccc(CNC(=O)c2cnc3sc(N4CCOCC4)nn3c2=O)cc1 | i
O=C1c2cc(N3CCOCC3)nc(-c3cnc4[nH]ccc4c3)c2CN1CC(F)(F)F | 32µM*
CC(C)Oc1cccc2c1c(NC(=O)CN1CCCC1=O)nn2-c1cccc(F)c1 | i
CN1CC(=O)N(c2ccccc2F)Cc2c(NCCc3ccccc3F)ncnc21 | i
Cn1c(=O)c2[nH]c(-c3cccc(O)c3)nc2n(C)c1=O | i
O=C(NCC1CCCO1)c1cnc2c(c1)N(Cc1ccccc1)CCC2 (stereo not given) | 40µM*
O=C(Cn1cc(SCc2ccccc2F)c2ccccc21)N1CCCC1 | i
COc1cccc(C(=O)N2CC(Oc3ccc(-c4nc(-c5ccccc5)no4)cc3)C2)c1 | i
CN(C)C(=O)c1cc2c(s1)CCC(C(=O)N1CCN(c3ccccn3)CC1)C2 (stereo not given) | 28µM*
COCc1cc(C)nc2sc3c(=O)n(-c4ccccc4C(F)(F)F)nnc3c12 | i
COc1ccc(C(=O)N2CCC(Cc3nc(-c4ccc(F)cc4)no3)CC2)cc1F | i
O=C(Nc1ccc(Oc2cccnc2)cc1)C1CCN(CCCc2ccccc2)CC1 | i
O=C(Nc1ccc(-c2ccccc2)cc1)c1ccc(F)cc1F | i
Cc1ccc(-n2nc(-c3c(C)nc4scc(CC(=O)NCC(C)C)n4c3=O)cc2C)c(C)c1 | i
COc1ccc(C(=O)O)cc1S(=O)(=O)N(C)CCc1ccccn1 | i
CC(C)c1noc(-c2cccn3c(CNC(=O)c4ccc(F)c(F)c4)nnc23)n1 | 11µM*

Screens (PubChem)
